Screening results: PubChem, several laboratories
GLD-1 RNA inh – GLD-1/TGE RNA complex disruptors, primary screen, biochemical, fluorescence polarization | 320,000 compounds, 0.44% hits | Female germline-specific tumor suppressor gld-1 (Caenorhabditis elegans), Q17339 | inhibition, % at 5.96 µM | AID 2280, 2010 | purified GLD-1 + fluorescein TGE RNA;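 active means percent inhibition above a per-plate cutoff, the plate mean of test compounds plus 3 SD, cut at about 30% in these data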;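 further: 0% = DMSO wells with GLD-1 and probe and 100% = wells lacking GLD-1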
MEX-5 binding – MEX-5 zinc finger RNA-binding disruptors – biochemical, C. elegans, fluorescence polarization, MLPCN library, primary screen. Zinc finger protein mex-5 (Caenorhabditis elegans), Q9XUB2. AID 1832, 2009. activity score (negative = inhibition of binding), % at 10 µM. MEX-5/FITC-TCR2 RNA binding; hits give low values. 300,000 compounds, 0.38% hits;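 active means inhibition past about -25% in most replicates, and total fluorescence under double the plate's negative control median, limit read from the data; inconclusive means replicates evenly split on the limit, or fluorescence at least double controls; inactive means too little inhibition in most replicates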;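 further: 0% = DMSO and -100% = 5 µM competing unlabeled TCR2 RNA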
Bcl-xL primary – inhibitors of human Bcl-xL, primary screen, biochemical, fluorescence polarization, HTS | Bcl-2-like protein 1 (Homo sapiens), Q07817 | GST-Bcl-xL / FITC-Bim BH3 peptide fluorescence polarization | inhibition, % at 10.9 µM | 320,000 compounds, 0.7% hits | AID 2129, 2009;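 active means inhibition above the mean of all tested compounds plus 3 SD, cutoff set per campaign, cut at about 30% in these data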;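 further: 0% = DMSO wells and 100% = unlabeled Bim-BH3 peptide competitor; inhibitors lower millipolarization by displacing the labeled peptide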
MCL1 BIM primary – inhibitors of MCL1 binding to BIM-BH3, primary screen, biochemical, fluorescence polarization; GST-MCL1 / FITC-Bim-BH3 fluorescence polarization; inhibition, % at 10.9 µM; 320,000 compounds, 0.68% hits;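 active means inhibition above the mean inhibition of all tested compounds plus 3 SD, set per campaign, cut at about 40% in these data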;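 further: 0% = DMSO wells and 100% = unlabeled Bim-BH3 peptide control; higher means more loss of mP so more displacement of Bim peptide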
E coli Lon inh – inhibitors of E. coli Lon protease, primary screen, biochemical, fluorescence polarization; 360,000 compounds, 0.42% hits; inhibition, % at 7.94 µM; purified E. coli Lon protease; P0A9M0; in the data active means inhibition above about 13%, passing the limit was not always enough;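 further: 0% = enzyme with probe and DMSO and 100% = no enzyme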
EBV gp42 block – Epstein-Barr virus gp42 inhibitors, primary screen, biochemical, uHTS, fluorescence polarization; Fluorescence polarization binding assay, mP read-out; inhibition, % (tested at 21.74 µM); 220,000 compounds, 0.42% hits; in the data active means inhibition above about 50%
* marks the source's active call; other numbers are inactive results. Shown are actives, neighbours in structure and some others; about 1.5% of the full set was active somewhere.

COCCN1C=C2C(=O)C(C)(OC(=O)CCC(=O)OC)C(=O)C(Br)=C2C=C1c1ccc(OC)cc1 (stereo not drawn) was read as GLD-1 RNA inh 18.1, MEX-5 binding -17.5, Bcl-xL primary 37.0*, MCL1 BIM primary 44.1* and E coli Lon inh 17.0.
For O=c1c(O)c(-c2cccs2)oc2ccccc12 the results were GLD-1 RNA inh 22.9, MEX-5 binding -7.6, Bcl-xL primary 2.3, MCL1 BIM primary -2.2, E coli Lon inh -19.6 and EBV gp42 block 16.1.
Screening COc1cccc(N2[C@@H](CC(C)=O)c3cc(C(F)(F)F)ccc3S2(=O)=O)c1 returned GLD-1 RNA inh -7.7, MEX-5 binding 0.8, Bcl-xL primary 4.1, MCL1 BIM primary -2.0 and E coli Lon inh -0.9.
Screening COc1cccc(N2C(=O)[C@H]3C(C(=O)c4cnccn4)=NN[C@H]3C2=O)c1 returned GLD-1 RNA inh 2.7, MEX-5 binding -6.4, Bcl-xL primary 36.8*, MCL1 BIM primary 34.6, E coli Lon inh 2.6 and EBV gp42 block -10.2.
Screening CC(=O)c1ccc(Nc2c3c(c(C#N)c4nc5ccccc5n24)CCC3)cc1 returned GLD-1 RNA inh -18.5, MEX-5 binding -1.8, Bcl-xL primary -12.8, MCL1 BIM primary -34.3 and EBV gp42 block -29.3.
`CC(=O)c1ccc2noc(-c3ccc(Cl)cc3)c2c1` gave GLD-1 RNA inh 6.6, MEX-5 binding 0.6, Bcl-xL primary 3.2, MCL1 BIM primary 1.6, E coli Lon inh -4.9 and EBV gp42 block -8.6.
For Cc1ccc(/C=C2/Sc3ccc(C(=O)N4CCN(C)CC4)cc3NC2=O)cc1 the results were GLD-1 RNA inh 16.9, MEX-5 binding -12.0, Bcl-xL primary 36.9*, MCL1 BIM primary 34.3 and E coli Lon inh 10.1.
`COc1ccccc1NC(=O)CN(Cc1ccco1)C(=O)c1cc2ccccc2o1` gave GLD-1 RNA inh 2.5, MEX-5 binding 5.4, Bcl-xL primary -3.5, MCL1 BIM primary -0.7, E coli Lon inh -4.1 and EBV gp42 block -2.7.
Screening Cc1cnc(NC(=O)CCNC(=O)c2ccc([N+](=O)[O-])cc2)s1 returned GLD-1 RNA inh 6.8, MEX-5 binding -0.7, Bcl-xL primary -11.2, MCL1 BIM primary -29.1, E coli Lon inh 1.3 and EBV gp42 block -12.2.
For Cc1ccc2c(Cl)cc(Cl)c(OCC(=O)NCc3ccco3)c2n1 the results were EBV gp42 block 69.2*.
Screening CC1(C)CCCN(C(=O)c2coc(=O)c(Br)c2)C1 returned MEX-5 binding -27.6*, E coli Lon inh -6.3 and EBV gp42 block 52.0*.
For N#CC(C#N)=Cc1ccc(-c2ccc(S(=O)(=O)N=C(N)N)cc2)o1 the results were GLD-1 RNA inh -4.7, MEX-5 binding -37.9*, Bcl-xL primary 4.5, MCL1 BIM primary 12.2, E coli Lon inh -14.3 and EBV gp42 block 10.4.
`O=C(CCN1C(=O)/C(=C\C=C\c2ccccc2)SC1=S)Nc1ccc(C(=O)O)cc1` gave GLD-1 RNA inh -9.8, MEX-5 binding inconclusive, Bcl-xL primary 0.1, MCL1 BIM primary 13.4 and E coli Lon inh -31.6.
O=C1C(C=Nc2ccccc2O)=C(O)c2ccccc21 was read as GLD-1 RNA inh 5.2, MEX-5 binding -0.3, Bcl-xL primary 7.9, MCL1 BIM primary 6.4, E coli Lon inh -1.8 and EBV gp42 block -7.5.
COc1ccc(CCN(Cc2nc3ccccc3c(=O)[nH]2)C(=O)c2ccco2)cc1OC was read as GLD-1 RNA inh -7.7, MEX-5 binding 0.4, Bcl-xL primary 1.5, MCL1 BIM primary -1.0, E coli Lon inh -0.2 and EBV gp42 block 98.2*.
COc1ccc(CN2C(=O)Cc3c2nc(N)c2c(N)nc(N4CCOCC4)c(C#N)c32)cc1 was read as GLD-1 RNA inh 12.5, MEX-5 binding -8.7, Bcl-xL primary 38.1*, MCL1 BIM primary 46.8*, E coli Lon inh -14.9 and EBV gp42 block 9.8.
For Cc1cc(/C=C2\SC(=S)N(Cc3ccco3)C2=O)c(C)n1-c1cccnc1 the results were MEX-5 binding -62.3*, E coli Lon inh -152.4 and EBV gp42 block 121.6*.
`CCOC(=O)c1sc2nc3c(SCCC(=O)O)cc(C(=O)c4cc(OC)ccc4O)cn3c(=O)c2c1C` gave MEX-5 binding -0.1, E coli Lon inh -20.2 and EBV gp42 block 79.0*.
